Test results taken from PubChem BioAssay AID2205 (University of Pittsburgh Molecular Library Screening Center, 2009).
In all, about 200,000 compounds went through this assay and about 1,600 (0.8%) were called active.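 How the source made its calls: active means plate Z-score above 3 for both tubulin-high and condensed-nucleus cell shares, with cell loss under 80%, at 10 µM; inactive means the rest, inconclusive results apart.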 What follows is part of a selection rich in actives, with near analogues and random picks from the rest.

Assay: microtubule stabilizers in HeLa cells, primary screen, imaging, high-content imaging (AID 2205);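 on % tubulin-high responders: anti alpha tubulin signal scored within the nucleus-defined area of each cell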;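 on toxicity: 0% = mean cell density of plate MIN control wells and 100% = no cells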
Settings: HeLa tubulin immunostaining HCS, 24 h, at 10 µM; % Hoechst-high responders: measured here: nuclear condensation Hoechst responders, stronger effect = higher value, share of cells brighter than vehicle mean+2SD; % tubulin-high responders: stronger effect = higher value, share of cells brighter than vehicle mean+2SD; toxicity: measured here: cytotoxicity by cell density

SMILES | % Hoechst-high responders [%] | % tubulin-high responders | toxicity [%]
CCOc1cccc(C(=O)Nc2nnc(-c3cccs3)s2)c1 | 2.31 | 1.76% (inactive) | 5.03
CCOC(=O)CSC1=C(C#N)C(c2ccco2)C(C(=O)OCc2ccccc2)=C(C)N1 (stereo not drawn) | 31.7 | 50.8% (active) | 30
O=S(=O)(c1cccc(C(F)(F)F)c1)N1CCN(c2cnccn2)CC1 | 2.29 | 4.64% (inactive) | 6.14
CCOc1ccc(NC(=O)COc2ccc(C(=O)NC3CCCc4ccccc43)cc2OC)cc1 (stereo not drawn) | 2.51 | 5.53% (inactive) | 4.7
CCCCOc1ccc(NC(=O)[C@@H]2CCCN2C(=O)C2CCN(S(=O)(=O)c3ccc(C)cc3)CC2)cc1 | 12 | 23.9% (active) | 63.4
O=[N+]([O-])c1ccc(Sc2n[nH]c(-c3ccco3)n2)nc1 | 1.75 | 2.25% (inactive) | 7.26
Cc1[nH]n(-c2ccc(Cl)cc2)c(=O)c1/C=N/n1c(C)nc2ccccc2c1=O | 2.61 | 5.31% (inactive) | 6.25
Cc1ccc(C2=Nc3c(ccc4ccccc34)C(c3ccncc3)=NN2)cc1 | 2.17 | 4.68% (inactive) | 5.9
COc1ccc(OC)c(Nc2nc(-c3ccc(O)c(O)c3)cs2)c1 | 33.9 | 34% (active) | 37
CCOC(=O)Cc1ncccc1C(=O)Nc1ccc(OC)cc1 | 2.23 | 3.2% (inactive) | 5.66
CCOC(=O)CSC1=C(C#N)C(c2sccc2C)CC(=O)N1 (stereo not drawn) | 46 | 25.8% (active) | 48.2
CC(=O)Nc1ccc(S(=O)(=O)NC2(C(F)(F)F)C(=O)NC(C)=C2C#N)cc1 (stereo not drawn) | 0.651 | 0.947% (inactive) | 1.71
COc1ccc(N2CCN(C(=O)C3CCN(S(=O)(=O)c4ccc(C)cc4)CC3)CC2)cc1 | 2.46 | 4.98% (inactive) | 9.28
CCC1(C(=O)c2ccccc2)C(c2cccc([N+](=O)[O-])c2)C1(C(=O)OC)C(=O)OC (stereo not drawn) | 2.35 | 3.4% (inactive) | 3.29
Cc1cc(-c2csc(N)n2)c(C)n1Cc1ccccc1 | 3.06 | 0.459% (inactive) | 7.95
COC(=O)c1ccccc1NS(=O)(=O)c1ccc2[nH]c(=O)[nH]c2c1 | 5.36 | 4.9% (inactive) | 0.144
COc1cc2c(cc1OC)C(c1ccc(C)o1)CC(=O)N2 (stereo not drawn) | 2.57 | 2.94% (inactive) | 5.58
Cc1cc(CNC(=O)c2cccc([N+](=O)[O-])c2)c2ccccc2n1 | 2.57 | 3.83% (inactive) | 1.18
C=CCSC1=C(C#N)C(c2cc(Br)c(O)c(OC)c2)CC(=O)N1 (stereo not drawn) | 5.45 | 1.66% (inactive) | 9.07
COc1ccc(C(=O)Nc2ccc(F)cc2F)cc1 | 1.66 | 1.84% (inactive) | 2.01
CC(C)CNC(=O)CC(NCC(C)C)C(=O)O (stereo not drawn) | 2.02 | 2.59% (inactive) | 6.47

SMILES | % Hoechst-high responders [%] | % tubulin-high responders | toxicity [%]
Cc1cc(-c2csc(N)n2)c(C)n1-c1ccccc1 | 2.12 | 6.37% (inactive) | 3.22
CC(C)c1csc(CN2CCC(CO)(Cc3ccccc3)CC2)n1 | 1.55 | 3.05% (inactive) | 6.68
COc1ccccc1NC1=NC(c2ccc(Cl)cc2)N=C(N)N1 (stereo not drawn) | 46.7 | 18% (active) | 42.6
O=C(COC(=O)C1CCCCC1)Nc1ccc([N+](=O)[O-])cc1 | 1.85 | 1.8% (inactive) | 7.95
COc1ccccc1-c1nc(C#N)c(N2CCC(C(N)=O)CC2)o1 | 1.21 | 0.805% (inactive) | 3.26
CCOc1ccc(C2c3[nH]c4ccccc4c3CCN2Cc2cn(CC)nc2C)cc1 (stereo not drawn) | 3.06 | 2.78% (inactive) | 2.13
CC(C)n1c(=O)[nH]c2cc(C(=O)Nc3ccccc3)ccc21 | 0.954 | 1.61% (inactive) | 1.51
CCOc1ccc(NC(=O)CCC(=O)N/N=C/c2ccc([N+](=O)[O-])s2)cc1 | 1.9 | 4.38% (inactive) | 12.5
Cc1cc(C)cc(C(=O)NCC(=O)OCC(=O)N2CCCCC2)c1 | 1.86 | 1.01% (inactive) | 6.66
COc1cccc(OC)c1C(=O)Nc1ccc(N2CCCCC2)cc1 | 2.3 | 2.03% (inactive) | 6.37
O=C(COC(=O)c1cnc(Cl)c(Cl)c1)NCc1ccco1 | 2.45 | 2.71% (inactive) | 7.79
COc1ccccc1-n1c(CNC(=O)c2ccccc2)nnc1SCC(=O)Nc1nnc(C)s1 | 1.91 | 2.83% (inactive) | 6.55
O=C(N/N=C/c1coc2ccccc2c1=O)c1cc2ccccc2o1 | 2.07 | 3.76% (inactive) | 5.72
CCn1c(/C=C/Nc2ccccc2)[n+](CC)c2ccc(C(=O)OCC(F)(F)F)cc21 | 3.06 | 2.82% (inactive) | 0.486
Cc1cc(C(=O)OCC(=O)NCc2ccco2)c(C)n1-c1ccccc1 | 31.8 | 24.1% (active) | 57.4
CC(/C=N/NC(=O)c1cc(-c2ccc3ccccc3c2)n[nH]1)=C\c1ccco1 | 24.9 | 18.2% (active) | 26.2
OCC1(CCOc2ccccc2)CCN(Cc2cn[nH]c2-c2ccccc2)CC1 | 2.29 | 2.29% (inactive) | 7.78
CCCCCCCC[n+]1cccc(C(=O)N2c3c(nc(N)[nH]c3=O)NC(C)C2C)c1 (stereo not drawn) | 2.15 | 1.56% (inactive) | 7.45
Cc1cc(NC(=O)CSc2nnc(Nc3ccccc3F)s2)no1 | 2.66 | 2.72% (inactive) | 6.41
O=C(Cn1nnc(-c2ccccc2)n1)N/N=C/c1ccc(-c2ccc(Cl)cc2)o1 | 2.75 | 3.12% (inactive) | 5.19
Cc1ccc(-c2cc(=O)c3ccc(F)cc3[nH]2)cc1 | 14.3 | 22.4% (active) | 28.4

SMILES | % Hoechst-high responders [%] | % tubulin-high responders | toxicity [%]
COc1ccccc1C(=O)n1nc(-c2ccccc2)nc1N | 2.45 | 1.99% (inactive) | 31.9
COc1ccc(N2CCN(C(=O)CCSCc3ccccc3F)CC2)cc1 | 1.53 | 3.62% (inactive) | 4.73
Cc1ccc(S(=O)(=O)N(C)C2(C)CCS(=O)(=O)C2)cc1 (stereo not drawn) | 1.21 | 1.1% (inactive) | 7.98
COc1ccc2c(c1)C(c1cccs1)=NNC(c1cccnc1)=N2 | 1.1 | 2.37% (inactive) | 7.76
CCC(=O)/C(=C(/O)c1ccccc1)c1nc2ccccc2[nH]1 | 1.47 | 1.53% (inactive) | 1.79
CCOC(=O)c1sc2nc(C)nc(SCC(N)=O)c2c1C | 2.34 | 3.35% (inactive) | 5.02
CC(Oc1cccc(NC(=O)c2cccs2)c1)C(=O)c1ccccc1 (stereo not drawn) | 1.24 | 0.929% (inactive) | 5.37
CC(=O)N1C(=O)/C(=C2\SC(=S)N(NC(=O)c3ccc(O)cc3)C2=O)c2ccccc21 | 2.97 | 2.55% (inactive) | 3.4
O=S(=O)(c1ccc(F)cc1)N1CCN(C(=S)NCc2ccco2)CC1 | 3.02 | 4.87% (inactive) | 5.01
CCCn1c(SCC(=O)Nc2ccc(C)c(S(=O)(=O)N3CCOCC3)c2)n[nH]c1=O | 2.38 | 5.82% (inactive) | 5.63
O=C(CCNS(=O)(=O)c1ccc(Br)s1)NCc1ccccc1Cl | 1.95 | 0.853% (inactive) | 9.73
O=C(/C(=C/c1cccc(Cl)c1)c1nc2ccccc2[nH]1)c1ccccc1 | 42.6 | 47.1% (active) | 68.7
Cc1ccsc1C(=O)N/N=C/c1ccc([N+](=O)[O-])cc1 | 2.36 | 3.58% (inactive) | 0.132
CCOC(=O)CCCN1CC(O)=C(c2nc3ccccc3s2)C1=N | 2.61 | 4.95% (inactive) | 2.95
O=C(Cc1ccccc1)NC(=S)Nc1ccc(N2CCCCC2)cc1 | 2.7 | 1.21% (inactive) | 5.2
O=C(COC(=O)/C=C/c1nc2ccccc2s1)Nc1ccccc1Oc1ccccc1 | 2.41 | 2.82% (inactive) | 3.33
Cc1cc(C)n(-c2nc(C(F)(F)F)nc3ccccc23)n1 | 2.48 | 5.42% (inactive) | 5.25
CCOc1cccc(/C=N/N2C(=O)CSC2=S)c1O | 1.52 | 5.1% (inactive) | 14.4
CCc1ccc(-n2c(=S)sc3c(=O)n(-c4ccccc4OC)c(=S)[nH]c32)cc1 | 2.26 | 4.15% (inactive) | 6.79
CCCC(=O)Nc1nc2ccc(NC(=O)c3c(F)c(F)c(OC)c(F)c3F)cc2s1 | 44.1 | 12.2% (active) | 35.6
CC(C)C(=O)Nc1cccc(NC(=S)NC(=O)C(c2ccccc2)c2ccccc2)c1 | 44 | 30.3% (active) | 36.2

SMILES | % Hoechst-high responders [%] | % tubulin-high responders | toxicity [%]
COc1ccccc1CNC(=O)c1cc(=O)c2ccccc2o1 | 2.39 | 1.71% (inactive) | 11.9
CN(C)Cc1ccc(F)cc1Sc1cc(Cl)ccc1Cl | 2.47 | 4.07% (inactive) | 10
COc1ccc(-c2cc(C(=O)NCc3ccco3)no2)cc1OC | 1.41 | 1.62% (inactive) | 8.27
COc1cccc2cc(S(=O)(=O)c3ccc(C)cc3)/c(=N/NS(=O)(=O)c3ccc(C)cc3)oc12 | 2.11 | 3.76% (inactive) | 4.71
COc1ccc(C2=NOC(C(=O)NCc3ccco3)C2)cc1OC (stereo not drawn) | 22.4 | 39.6% (active) | 66.2
Cc1cccc(OCCCC(=O)Nc2ccc(S(=O)(=O)N3CCCC3)cc2)c1 | 2.42 | 3.34% (inactive) | 1.31
Cc1ccc(/C=N/NC(=O)c2sccc2OCc2ccc(F)cc2)cc1 | 18.4 | 39.2% (active) | 68.8
Cc1cc(-c2nnc(CCC(=O)NC(c3ccccc3)c3ccccc3)o2)no1 | 1.8 | 2.51% (inactive) | 7.53
COc1ccc(C(=O)NC(=S)Nc2ccc(N3CCCC3)cc2)cc1OC | 1.47 | 1.79% (inactive) | 9.06
CCN1/C(=C\c2ccc3ccccc3[n+]2CC)Sc2cc(C)ccc21 | 5.5 | 8.18% (active) | 19.1
COc1ccc(OC)c(/C=C/C(=O)OCC(=O)Nc2ccc3c(c2)OCCO3)c1 | 20.4 | 17.6% (active) | 25.4
CCOC(=O)c1ccccc1NS(=O)(=O)c1ccc(OC)cc1 | 15.7 | 39.6% (active) | 61.3
O=C(c1cnn(-c2ccc(Cl)cc2)c1)c1ccccc1O | 3.19 | 3.73% (inactive) | 2.4
C=C(C)COc1ccc(-c2n[nH]c(C)c2-c2ccccc2)c(O)c1 | 2.28 | 3.77% (inactive) | 27.6
O=C(c1snnc1-c1ccccc1)N1CCOCC1 | 2.21 | 5.38% (inactive) | 8.24
Cc1ccc(C(=O)OCC(=O)NCc2ccc3c(c2)OCO3)s1 | 1.59 | 1.75% (inactive) | 6.77
O=C(COC(=O)Cn1cnc2ccccc2c1=O)NCc1ccccc1Cl | 1.88 | 6.58% (inactive) | 5.1
CCN(CC)c1ccc(NC(=O)c2ccc(Cl)nc2)cc1 | 27 | 43% (active) | 38.6
